TDP1 cell CPT = DT40-hTDP1 cell growth loss with CPT; AID 686979; actives 12% (n = 420,000); chicken DT40 Tdp1-/-;hTDP1 cells + 20 nM CPT, ATP luminescence, 48 h; Potency, µM (highest dose often 46.2 µM), hits mostly inhibitors; also: nearly all actives have a fitted effect of over 55% in size
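Chicken DT40 Tdp1-/- cells stably complemented with human TDP1 were seeded at 400 cells/well in medium containing 20 nM camptothecin, exposed to pin-transferred compounds, and grown at 37 °C for at least 48 hr. Viability was read as ATP luminescence.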
ClpP mod = qHTS Assay for Activators of ClpP | ATP-dependent Clp protease proteolytic subunit (Bacillus subtilis (strain 168)), P80244 | purified B. subtilis ClpP, FRET peptide cleavage, 20 min | Potency, µM (doses to about 57.5 µM) | actives 1.9% (n = 340,000); active = well fitted falling curve with a large enough effect; inconclusive = small, poorly fitted or top-dose-only effect; inactive = no such curve, though single readings can be large or run the other way; also: the source files actives as falling curves though it sought activators and does not explain the sign; nearly all actives have a fitted effect of over 65% in size
Target sequence (P80244 whole entry, looked up): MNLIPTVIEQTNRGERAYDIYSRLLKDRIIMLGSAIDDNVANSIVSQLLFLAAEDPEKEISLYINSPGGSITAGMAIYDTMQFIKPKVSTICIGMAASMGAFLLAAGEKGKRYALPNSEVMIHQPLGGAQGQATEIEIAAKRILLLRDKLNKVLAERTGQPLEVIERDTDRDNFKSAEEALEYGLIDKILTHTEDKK
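Purified B. subtilis ClpP, 10 microg/mL final in Tris/HCl pH8 with KCl, BSA, glycerol and Tween-20, cleaved an Abz/nitrotyrosine-quenched decapeptide. Fluorescence (ex 320, em 430) was read at 0 and 20 min at room temperature. Delta was normalized to 5.8 microM ADEP and DMSO/no-enzyme controls.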
TDP1 inh = inhibitors of human tyrosyl-DNA phosphodiesterase TDP1. actives 0.28% (n = 350,000). AID 485290. Potency, µM (titrated, usually from 130 µM), hits mostly inhibitors. recombinant TDP1, AlphaScreen DNA substrate cleavage; also: nearly all actives have a fitted effect of over 40% in size
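Tdp1 1 nM final; 15 min RT w/ cpd; substrate 15 nM, 5 min; beads 10 ug/ml, 10 min; AlphaScreen read. Neg ctrl: no enzyme.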
DT40 TDP1 no CPT = qHTS for Inhibitors of human tyrosyl-DNA phosphodiesterase 1 (TDP1): qHTS in cells in absence of CPT | actives 15% (n = 420,000) | DT40 Tdp1-/- hTDP1 cells, no CPT, ATP luminescence, 48 h | Potency, µM (titrated, usually from 46.2 µM), usual class: inhibitors | AID 686978, 2013; also: nearly all actives have a fitted effect of over 55% in size
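DT40 Tdp1-/-;hTDP1 cells, no CPT (DMSO vehicle only), 400 cells/well; compounds pin-transferred; ≥48 hr, 37 °C; CellTiter-Glo 30 min RT dark, luminescence read.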
Numbers stand for hits; . = inactive; ? = inconclusive; / = no result given; [ ] = dose if it differs, or a comment. In the library only some 17% were active in any assay of this set; here they are far more common. Unless noted, calls follow the shape of the dose curve; as a rule, active = well fitted curve in the direction sought with a large enough effect; inconclusive = small, poorly fitted or top-dose-only effect, or another doubt; inactive = no such curve, though single readings can be large; an effect the other way counts as inactive or inconclusive.

SMILES | TDP1 cell CPT | ClpP mod | TDP1 inh | DT40 TDP1 no CPT
O=C(/C=C/c1ccccc1[N+](=O)[O-])N1CCN(C(=O)c2ccco2)CC1 | . | / | . | .
O=S(=O)(Nc1cccc(Cl)c1)c1ccc2[nH]c3c(c2c1)CCCCCC3 | 16µM | . | . | ?
COc1ccc(NC(=O)C2CCN(c3nc4ccccc4[nH]3)CC2)cc1OC | . | . | . | .
O=C(c1cnccn1)N1CCC2(CCN(Cc3ccncc3)CC2)CC1 | . | / | / | ?
CCOc1ccc(S(=O)(=O)/N=C(/c2ccccc2)N(C)C)cc1 | ? | . | . | .
O=C(Nc1ccc2oc(-c3ccccc3)nc2c1)c1ccc2c(c1)OCCO2 | 23µM | . | . | 16µM
Cc1cccc(CSc2nc(=O)c3c(n2C)NC(=O)CC3c2cc(F)cc(F)c2)c1 (stereo unspecified) | 9.2µM | . | . | 6.5µM
COc1cccc(-c2cc3nc4c(c(N5CCC6(CC5)OCCO6)n3n2)CCC4)c1 | 18µM | . | . | 26µM
O=C(NC1CCCC1)C(c1ccccc1)N(Cc1ccc2c(c1)OCO2)C(=O)Cc1cccs1 (stereo unspecified) | ? | . | . | ?
CCC(C(=O)Nc1ccc(C(=O)OC)cc1)n1nc(-c2ccc(C)cc2)c2c(c1=O)CCCC2 (stereo unspecified) | ? | . | . | ?
O=C(CCCCn1c(=O)c2ccccc2n(Cc2ccc(F)cc2)c1=O)NCc1ccco1 | 16.4µM | . | . | 14.6µM
CC(=O)Nc1ccc(S(=O)(=O)CC(=O)CS(=O)(=O)c2ccc(NC(C)=O)cc2)cc1 | . | . | / | ?
Cc1c(CCNC(=O)C(C)(C)C)sc2nc(-c3ccc(F)cc3)nn12 | ? | . | . | 26µM
CC(C)(C)c1ccc(C(=O)NCc2ccc(Cl)cc2)cc1 | . | . | . | .
CC[C@@]12CCCN3CCc4c(n(c5ccccc45)[C@](O)(C(=O)OC)C1)C32 (stereo partly specified) | / | / | . | /
CCOc1ccc(NC(=O)Cn2c(=O)n(-c3ccccc3)c(=O)c3c4c(sc32)CCCC4)cc1 | ? | . | . | .
COc1ccc(Cn2c(=O)c3c(nc(NCCO)n3C)n(C)c2=O)cc1 | . | 3.55µM | . | .
O=C(NC1CCCCC1)C(c1ccccc1)N(C(=O)c1cccs1)c1ccc2c(c1)OCO2 (stereo unspecified) | ? | . | . | ?
CC1(C)NC(=O)N(CCC(=O)Nc2cc(C(F)(F)F)ccc2Cl)C1=O | . | . | . | .
COc1ccc(-n2nnnc2C(c2ccccc2)N2CCN(C/C=C/c3ccccc3)CC2)cc1 (stereo unspecified) | 20.6µM | . | / | ?
O=C(CSc1nc2c([nH]c3ccccc32)c(=O)n1-c1ccc(F)cc1)Nc1ccc2c(c1)OCCO2 | . | 22µM | . | .
O=c1[nH]c(C2CCN(S(=O)(=O)Cc3ccccc3)CC2)nc2c1nnn2Cc1ccccc1 | ? | / | . | ?
O=C(O)c1ccccc1OC(C(=O)Nc1cc(Cl)cc(Cl)c1)c1ccccc1 (stereo unspecified) | 29µM | / | / | 26µM
CCCCN(CCCC)S(=O)(=O)c1ccc(C(=O)Nc2nnc(COC)o2)cc1 | 18µM | . | . | 16µM
Cc1ccc(N=Cc2cc3c(cc2O)OC(N)=C(C#N)C3c2ccccc2)cc1 (stereo unspecified) | ? | . | . | 16µM
SMILES | TDP1 cell CPT | ClpP mod | TDP1 inh | DT40 TDP1 no CPT
CC(C)CNS(=O)(=O)c1ccc(Br)cc1N1CCC[C@@H]1CO | ? | . | . | .
COc1ccc(N2CCN(C(=O)c3ccc4c(=O)n(CCc5ccc(OC)c(OC)c5)c(=O)[nH]c4c3)CC2)cc1 | 14.6µM | . | . | 16.4µM
CCOc1cc(C2CC(=O)Nc3c2c(=O)nc(SCc2cccc(Cl)c2)n3C)ccc1O (stereo unspecified) | ? | . | . | 8.2µM
CC(/C=N/n1c(-c2cccnc2)n[nH]c1=S)=C\c1ccccc1 | ? | . | . | ?
O=C(COC(=O)c1cccc(S(=O)(=O)N2CCOCC2)c1)NCc1ccccc1 | . | . | . | .
COc1ncccc1-c1ccc2nncn2c1 | . | . | / | .
C/C(=N\NC(=S)NC1CCCCC1)c1ccc(C#N)cc1 | ? | . | . | ?
CCc1noc(C)c1C(=O)Nc1nc(-c2cccs2)cs1 | . | / | .[0.505 µM] | ?
CCCCN(CCCC)S(=O)(=O)c1ccc2oc(C(=O)NCc3ccc(C)cc3)c(C)c2c1 | 8.2µM | . | . | 13µM
O=C(N/N=C/c1cccnc1)c1cc(-c2ccccc2OCc2ccccc2)n[nH]1 | ? | . | . | 23µM
CCCNC(=O)C1(C)CCCN(Cc2ccc(-c3ccccc3)o2)C1 (stereo unspecified) | 23µM | . | / | 21µM
Cc1ccc(CSCC(=O)Nc2ccc(N3CCOCC3)cc2N2CCOCC2)cc1 | ? | 35µM | . | ?
COc1ccc(S(=O)(=O)N[C@@H](C)C(=O)OCC(=O)Nc2cc3oc4ccccc4c3cc2OC)cc1 | ? | . | . | 14.6µM
CCOC(=O)N1CCN(C(=O)CS(=O)(=O)c2cn(Cc3ccccc3Cl)c3ccccc23)CC1 | ? | . | . | ?
Cc1ccccc1Nc1nc(N)nc(CCl)n1 | 21µM | . | . | 23µM
COc1ccccc1/C=C/C(=O)OCC(=O)NC1CCCCCCC1 | . | . | . | .
Clc1nc(NCc2ccco2)c2[nH]cnc2n1 | . | . | . | ?
CC(C)n1cnc2c(Nc3cccc(Cl)c3)nc(NCCCO)nc21 | 21µM | . | . | 16µM
CC(C)OCCCNC(=O)c1c(N)n(/N=C/c2ccccn2)c2nc3ccccc3nc12 | ? | . | . | 23µM
CC[C@@H](C)[C@@H](C(=O)N1CCN(C(=O)OC(C)(C)C)CC1)n1cc(CCCCNC(=O)OC(C)(C)C)nn1 | 13µM | . | . | 13µM
CC(C)C(NC(=O)c1ccc(Cl)cc1Cl)C(=O)NCCc1ccccn1 (stereo unspecified) | . | . | . | .
CCOc1ccccc1-c1cc(C(=O)Nc2ccc(C(=O)O)cc2)c2ccccc2n1 | ? | . | / | .
Cc1cc(Cl)c2oc(C(=O)N(C)Cc3ccon3)c(C)c2c1 | ? | . | . | .
Cc1nc(NC2CCCCC2)c2nc(-c3ccccc3)n(CCCN3CCOCC3)c2n1 | / | / | . | /
Cc1cc(C)nc(NC(=O)c2c(F)c(F)c(F)c(C(=O)Nc3cc(C)cc(C)n3)c2F)c1 | ? | ? | / | 16.4µM
SMILES | TDP1 cell CPT | ClpP mod | TDP1 inh | DT40 TDP1 no CPT
CC(=O)Nc1ccc(S(=O)(=O)N(C)CC(=O)Nc2ccc(Br)cc2F)cc1 | . | . | / | ?
O=C(CNc1cccc(S(=O)(=O)N2CCCC2)c1)Nc1cccc(Br)c1 | ? | . | .[0.505 µM] | 21µM
CC(C)(C)c1ccc(C(=O)N2CCCN(C(=O)c3ccc(C(C)(C)C)cc3)CC2)cc1 | ? | . | . | 13µM
C[C@@](N)(C(=O)O)c1ccc(S(=O)(=O)O)cc1 | . | / | . | .
C=CC[C@@H](CC(=O)NCCO)C(=O)N[C@@H](COC(=O)[C@@H](CC=C)Cc1ccc(F)cc1)Cc1ccccc1 | 18µM | . | . | ?
CCOc1ccc(N2C(=O)C3C(C2=O)C3(c2ccccc2)c2ccccc2)cc1 (stereo unspecified) | 18µM | . | . | ?
Cc1ccc(NS(=O)(=O)c2c(C)nc3sccn3c2=O)cc1C | ? | . | / | ?
N#Cc1ccc(-c2ccc(OCC(=O)Nc3cccnc3)cc2)cc1 | ? | 16µM | . | ?
O=c1oc2ccc3ccccc3c2cc1-c1nnc(Nc2cc(C(F)(F)F)ccc2Cl)s1 | . | . | . | .
CC1CCCN(C(=O)c2cc3c(=O)n(C)c4ccccc4c3s2)C1 (stereo unspecified) | . | . | . | .
CCN(C(=O)CN1C(=O)NC2(CCCC2)C1=O)c1nc2c(C)cccc2s1 | ? | . | / | 13µM

Screens: PubChem, National Center for Advancing Translational Sciences (NCATS)
